KCNQ2 enhance: potentiators of rat KCNQ2 potassium channel. O88943. AID 2239. B-score at 10 µM. 310,000 compounds, 0.54% hits. CHO-K1 KCNQ2, FluxOR thallium flux fluorescence; stronger effect = higher value;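 active = fluorescence ratio B-score at least 3 SD of library B-scores, with initial fluorescence B-score within 3 of them, cut at about 5.3 in these data; same plate scores as AID 2156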;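 note: B-score of peak minus minimum over baseline fluorescence ratio after K+ and Tl+ stimulus; positive B-score means potentiation of KCNQ2 with more thallium influx and brighter signal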
Target sequence (O88943 whole entry, looked up): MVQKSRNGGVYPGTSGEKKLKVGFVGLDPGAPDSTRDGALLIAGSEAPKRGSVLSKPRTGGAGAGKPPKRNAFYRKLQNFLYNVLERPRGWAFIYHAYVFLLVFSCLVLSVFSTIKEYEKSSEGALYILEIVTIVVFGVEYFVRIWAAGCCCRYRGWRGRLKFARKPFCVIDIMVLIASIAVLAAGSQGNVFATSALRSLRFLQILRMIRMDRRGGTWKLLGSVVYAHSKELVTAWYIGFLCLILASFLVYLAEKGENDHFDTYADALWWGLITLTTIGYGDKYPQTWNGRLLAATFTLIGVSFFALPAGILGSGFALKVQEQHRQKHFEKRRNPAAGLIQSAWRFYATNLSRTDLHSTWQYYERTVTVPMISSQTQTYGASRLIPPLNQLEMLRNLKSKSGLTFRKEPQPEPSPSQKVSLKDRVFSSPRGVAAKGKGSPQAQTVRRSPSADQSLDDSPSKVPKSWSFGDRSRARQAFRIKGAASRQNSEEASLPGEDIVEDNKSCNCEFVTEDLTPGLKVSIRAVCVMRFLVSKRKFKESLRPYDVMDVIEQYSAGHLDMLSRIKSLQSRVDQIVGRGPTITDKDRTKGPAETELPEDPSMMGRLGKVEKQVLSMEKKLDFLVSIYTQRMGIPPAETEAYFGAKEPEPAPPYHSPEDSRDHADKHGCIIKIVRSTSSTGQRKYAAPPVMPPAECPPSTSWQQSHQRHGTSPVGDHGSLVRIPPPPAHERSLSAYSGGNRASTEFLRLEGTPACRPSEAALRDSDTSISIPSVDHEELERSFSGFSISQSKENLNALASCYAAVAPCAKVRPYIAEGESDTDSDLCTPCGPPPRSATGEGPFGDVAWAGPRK
KCNQ2 block: inhibitors of rat KCNQ2 potassium channel; AID 2156; CHO-K1 KCNQ2, FluxOR thallium flux, 20 min; stronger effect = lower value; B-score at 10 µM; 310,000 compounds, 1.1% hits; O88943;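 active = fluorescence ratio B-score at most minus 3 library SDs, with starting brightness B-score within 2 library SDs, cut at about -5.5 in these data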
A number is an active result; . = inactive; / = not tested or not shown. This is a sample that favours compounds with a hit; in the whole collection about 1.6% have one here.

SMILES | KCNQ2 enhance | KCNQ2 block
Fc1ccccc1Cc1noc(CN2CCN(c3ccc(Cl)cn3)CC2)n1 | . | -5.6
CN(Cc1ccccc1)C(=O)COc1ccc(Br)cc1Cl | / | .
O=C(c1ccc(-c2cccc(C(F)(F)F)c2)o1)N1CCCCCCC1 | . | -6.2
C=C1CCN([C@@H](Cc2ccccc2)C(=O)NCc2ccc(Cl)cc2)S(=O)(=O)c2ccccc21 | . | -6
Nc1c(C(=O)c2ccccc2)sc2snc(SCC(=O)c3ccccc3)c12 | . | -5.95
CN(C)C(CNc1ncnc2sccc12)c1cccs1 (centres undefined) | . | .
O=c1cc(Cn2ccnc2)c2cc(O)ccc2o1 | / | .
CCc1ccc(S(=O)(=O)/N=C2\C=C(Nc3cccc(C(=O)O)c3)C(=O)c3ccccc32)cc1 | . | .
O=C(CSc1nccc(-c2cccs2)n1)Nc1ccc(Cl)cc1 | . | .
O=S(=O)(c1ccc(Cl)cc1)N1CCCC(C(F)(F)F)C1 (centres undefined) | . | .
COc1cc(/C=C/C(=O)NCc2ccccn2)cc(OC)c1OC | . | .
O=C(NCCN1CCOCC1)c1cc2cc([N+](=O)[O-])ccc2s1 | . | .
COC(=O)c1cccc(C#CC(NP(=O)(c2ccccc2)c2ccccc2)c2ccccc2)c1 (centres undefined) | . | -6.33
CNC(=S)Nc1sc2c(c1C(=O)OC)CCC2 | 5.6 | .
N#Cc1cccc(C#N)c1Oc1ccc(S(=O)(=O)Nc2ccc(Cl)cc2)cc1 | / | .
CCCCOC(=O)Cn1c(=O)c2c(nc(Br)n2Cc2ccccc2)n(C)c1=O | . | -7.5
CCC(=O)Nc1nnc(S(=O)(=O)N(C)c2ccccc2)s1 | . | .
CCCCNC(=O)N1c2ccccc2CC1C (centres undefined) | / | .
Cc1ccc(C)c(OCc2cc(C(=O)N3CC[C@@H]4CCCC[C@H]4C3)no2)c1 | . | -6.48
CCOC(=O)c1ccc(NC(=O)CCc2ccc(CC)o2)cc1 | / | .
CN(Cc1c(C(=O)N/N=C/c2cc(F)ccc2F)nnn1-c1nonc1N)C1CCCCC1 | . | .
CCC(=Nc1ccccc1OC)C1=C(O)CC(c2ccccc2)CC1=O (centres undefined) | . | -5.8
CN(C)CCCC1Sc2ccccc2Sc2ccccc21 (centres undefined) | . | .
O=C(CSc1nnc(C2CC2)n1CC1CCCO1)Nc1cccc(Cl)c1 (centres undefined) | / | .
Cc1cccnc1NC1(C(F)(F)F)N=C2SCCN2C1=O (centres undefined) | / | .
SMILES | KCNQ2 enhance | KCNQ2 block
C=CCn1c(CSCc2ccccc2)nnc1SCC(=O)NCc1ccccc1 | . | -5.5
Cc1cccc(NC(=O)Nc2ccccc2[N+](=O)[O-])n1 | . | .
CC(C)(C)NC(=O)NC(=O)COC(=O)c1cccc(S(=O)(=O)N2CCCCC2)c1 | / | .
CN(C)C(=O)COC(=O)[C@H](Cc1ccccc1)NC(=O)c1ccco1 | / | .
O=C(Cc1nc2ccccc2[nH]1)c1ccc(Cl)cc1 | / | .
COc1c(CC=C(C)C)cc(C2CC(=O)c3c(O)cc(O)cc3O2)c(CC=C(C)C)c1O (centres undefined) | . | -5.82
O=C1Cc2ccccc2C(c2ccc(Br)cc2)N1 (centres undefined) | . | -6.27
CCOC(=O)c1c(C)nc(C)c2c(=O)oc3ccccc3c12 | / | .
CC(C)OC(=O)/C(=C\c1ccccc1)NC(=O)c1ccccc1 | . | -5.6
N#CCC(=O)Nc1ccc(C(=O)OCC(=O)N2CCCC2=O)cc1 | / | .
O=C(COc1ccccc1)NC(=S)N1CCc2ccccc21 | 10 | .
COc1cccc(CNC(=O)CCCc2c[nH]c3ccccc23)c1 | / | .
COc1ccccc1CNC(=O)[C@H](Cc1c[nH]c2ccccc12)NC(=O)[C@@H]1Cc2ccccc2CN1 | . | -6.79
CCN(CC)CCN(C(=O)c1ccc2c(c1)CCCC2)c1nc2c(C)cccc2s1 | . | -8.14
Cc1ccccc1N1CC(C(=O)Nc2ccncc2)CC1=O (centres undefined) | / | .
O=C(Cc1cccs1)N1CCN(c2ccc([N+](=O)[O-])cc2)CC1 | . | -5.55
Cc1cc(NC(=O)CCC(=O)N(CC(=O)NCC2CCCO2)c2ccc(C(C)C)cc2)no1 (centres undefined) | / | .
COc1cccc(/C=C/C(=O)OCC(=O)N2CCN(S(=O)(=O)c3ccc(Cl)cc3)CC2)c1 | . | .
NC(=O)c1nn(-c2ccccc2)nc1NC(=O)Cn1nnc(-c2ccccc2)n1 | . | .
COc1ccc2cc(CN(Cc3ccco3)Cc3nnnn3C3CCCCC3)c(=O)[nH]c2c1 | . | .
O=C(C(=O)N1CCOCC1)c1cn(CCOc2ccccc2)c2ccccc12 | / | .
COc1ccc(-c2cc(=O)c(C(=O)c3ccc(C)cc3)n[nH]2)cc1 | / | .
Cc1ccc2c(C)nc(SC(C(=O)c3ccccc3)c3ccccc3)nc2c1 (centres undefined) | . | -6
O=C(NCc1ccccc1)C(c1ccccc1)N(Cc1ccc2c(c1)OCO2)C(=O)Cc1cccs1 (centres undefined) | . | -7.01
COCCNC(=O)C1(C(F)(F)F)CC(CCCO)CCCO1 (centres undefined) | / | .
SMILES | KCNQ2 enhance | KCNQ2 block
CC1CCc2sc(C(=O)NC(C)C3CCCO3)cc2C1 (centres undefined) | . | -6.08
COc1cc(/C=N/O)ccc1OCc1ccc(Cl)cc1 | / | .
O=C(O)CCCNC(=O)OCc1ccccc1 | / | .
CC1=CC(C)(C)N2C(=O)C3(SCC(=O)N3c3ccc(F)cc3)c3cc(C)cc1c32 (centres undefined) | . | -6
CN1CCN(C2Cc3ccc(F)cc3Sc3cc(F)c(Cl)cc32)CC1 (centres undefined) | / | .
CC(NC(=O)c1c(O)c2ccccc2n(C)c1=O)c1ccccc1 (centres undefined) | . | -5.78
COc1cc(C(=O)NC(=S)Nc2ccccc2N2CCCC2)cc(OC)c1OC | / | .
Cc1ccc(NC(=S)NC(=O)c2ccc(Br)o2)c(C)c1 | . | .
Cc1ccc(-c2cc(C(=O)NCc3ccco3)c3ccccc3n2)o1 | / | .
CCCn1c(O)c(N=NC(=O)c2ccco2)c2ccccc21 | 11 | .
COc1cccc2[nH]c3c(N4CCN(Cc5ccc6c(c5)OCO6)CC4)ncnc3c12 | . | .
Cc1ccc(Cl)cc1N1CCN(S(=O)(=O)c2ccc3c(c2)NC(=O)C(C)C(=O)N3)CC1 (centres undefined) | / | .
O=C(N/N=C/c1ccc(-c2ccc(Br)cc2)o1)c1ccc2c(c1)OCO2 | / | .
CC(=O)Nc1c2c(nn1-c1ccccc1C)CS(=O)(=O)C2 | . | .
CCCn1c(CN2CCN(C(=O)OCC)CC2)nc2cc(NC(=O)CC)ccc21 | . | .
COc1ccccc1NC(=O)N(Cc1ccccc1)c1ccccn1 | / | .
CCN(CC)CCOC(=O)c1ccc(NC(=O)CCCN2C(=O)/C(=C/c3cccs3)SC2=S)cc1 | / | .
C/C(=C\C(=O)c1ccc(Cl)cc1)Nc1ccc(Br)cc1 | . | -6
COc1cccc(OC)c1C(=O)Nc1ccccc1NC(=O)c1c(OC)cccc1OC | . | .
CCOc1ccc(S(=O)(=O)N(C)CC(=O)NCc2ccccn2)cc1Cl | . | .
CC(=O)Nc1cccc(-n2nnc(SCC(=O)N(C)c3ccccc3)n2)c1 | / | .
COc1cc(-c2nc3cnccn3c2Nc2ccccc2)ccc1O | . | .
O=C(COc1ccc(F)cc1)c1ccc2c(c1)CCCC2 | / | .
COc1ccc(OCCNC(=S)Nc2cccc3ccccc23)cc1 | . | -6.24
Oc1ccc(Nc2nc(-c3ccc4ccccc4c3)cs2)cc1 | / | .
